Hits are enriched below; roughly 3% of the tested compounds scored in any of these assays.
Arbovirus anti: arbovirus infection inhibition. arbovirus infection cell-based antiviral screen. inhibition, % at 10 µM. 200,000 compounds, 0.37% hits. AID 1251; in the data active = inhibition above about 30%
14-3-3 Bad PPI: disrupts binding of bovine 14-3-3 zeta to phospho-Bad peptide; TR-FRET 14-3-3zeta/Dy647-pBad peptide displacement, 1 h; inhibition, % at 21.7 µM; 220,000 compounds, 0.71% hits;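 active = inhibition above about 70%, limit read from the data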
Target sequence (P63103 whole entry, looked up): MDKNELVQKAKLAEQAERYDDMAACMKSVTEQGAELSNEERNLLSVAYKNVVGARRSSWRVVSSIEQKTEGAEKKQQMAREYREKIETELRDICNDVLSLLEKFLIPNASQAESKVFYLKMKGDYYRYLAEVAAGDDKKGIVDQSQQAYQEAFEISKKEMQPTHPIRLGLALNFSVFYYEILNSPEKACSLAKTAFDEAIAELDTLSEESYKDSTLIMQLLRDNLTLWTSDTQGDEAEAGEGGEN
Mcl1 Noxa PPI: Mcl-1/Noxa interaction inhibition. Q07820. TR-FRET Mcl-1/Noxa peptide binding, 2 h. inhibition, % at 21.7 µM. 220,000 compounds, 1.5% hits. AID 1022;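 active = compounds that cut the protein-peptide binding signal by more than 50% relative to plate controls in a single-dose test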;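 note: His-tagged Mcl-1 with rhodamine Noxa BH3 peptide and terbium anti-His antibody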
Target sequence (Q07820 whole entry, looked up): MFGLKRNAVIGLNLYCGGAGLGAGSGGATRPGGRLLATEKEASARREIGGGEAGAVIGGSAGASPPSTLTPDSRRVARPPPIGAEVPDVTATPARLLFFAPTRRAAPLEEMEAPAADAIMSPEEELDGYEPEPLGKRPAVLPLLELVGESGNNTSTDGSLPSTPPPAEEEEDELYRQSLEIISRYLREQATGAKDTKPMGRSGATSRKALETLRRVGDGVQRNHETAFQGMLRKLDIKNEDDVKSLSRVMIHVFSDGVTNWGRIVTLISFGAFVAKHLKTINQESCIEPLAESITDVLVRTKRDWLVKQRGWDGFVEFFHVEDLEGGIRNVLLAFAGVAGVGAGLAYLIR
Mcl1-Bid inh: disrupts binding of human Mcl-1 to Bid peptide; Q07820; 220,000 compounds, 0.97% hits; inhibition, % at 21.7 µM; TR-FRET Mcl-1/Bid-Dy647 peptide binding, 1536-well;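 active = compounds that cut the binding signal by more than half at the single screening dose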;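 note: His-tagged Mcl-1 with europium anti-His antibody binding Bid BH3 peptide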
Bim-Mcl-1: human Bim-Mcl-1 interaction inhibition. Q07820. AID 1009. inhibition, % at 10 µM. Bead-based flow cytometry, Bim peptide-Mcl-1 binding. 190,000 compounds, 0.1% hits; in the data active = inhibition above about 40%
Hits are given with their value; n = inactive; x = no result given; [ ] = remark or other dose.

SMILES	Arbovirus anti	14-3-3 Bad PPI	Mcl1 Noxa PPI	Mcl1-Bid inh	Bim-Mcl-1
C(=N\Nc1nc(N2CCCC2)nc(N2CCCC2)n1)/c1ccncc1	n	n	n	n	n
COc1ccc(Nc2ccnc3ccccc23)cc1	n	n	n	n	n
CCOCCCNCc1ccc(OC)c(OC)c1	n	n	n	n	n
COc1ccccc1NC(=O)c1sc2ncn(Cc3cccc(C)c3)c(=O)c2c1C	n	n	n	n	n
Cn1c(=O)nc2n(Cc3ccccc3)c3cccc(Cl)c3cc-2c1=O	n	n	n	62.0	n
COc1cc2c(cc1OC)CN(CC(=O)Nc1ccc(C#N)cc1)CC2	n	n	n	98.2	n
COc1ccc(CCNc2nc(C)nc3c2oc2ccccc23)cc1OC	n	75.3	n	n	n
O=C(NCCCN1CCOCC1)c1ccccc1	n	81	n	n	n
COC(=O)c1cn(NC(=O)Cn2nc([N+](=O)[O-])c(Br)c2C)c(=O)c2ccccc12	n	n	n	n	n
COc1ccc(N2CCN(c3cnc4ccccc4n3)CC2)cc1	n	n	59	n	n
COc1cccc(N(C(=O)Cn2nnc(-c3ccc(Cl)cc3)n2)C(C(=O)NCC2CCCO2)c2ccc(C)cc2)c1 (centres undefined)	n	n	n	n	n
O=C(Nc1ccc(S(=O)(=O)Nc2ccccn2)cc1)C(F)(F)F	n	n	n	n	n
CCOC(=O)N1CCC(NC(=O)c2ccc3c(c2)sc2nc(-c4ccccc4)cn23)CC1	n	x	n	n	n
Cc1ccc(Cl)cc1Nc1nc(-c2sc(NC(=O)c3ccccc3)nc2C)cs1	n	82.7[fluorescence artefact?]	106.0	100.3	n
Cc1cccc(CSc2nn3c(=O)c(C)nnc3s2)c1	40	n	n	n	n
C/C(=N\NC(=O)c1ccccc1O)C1C(=O)c2ccccc2C1=O	n	n	66	n	n
COc1cccc(Nc2nc(-c3sc(NC(=O)c4ccco4)nc3C)cs2)c1	n	n	n	n	56.0
O=C1CCC([N+](=O)[O-])C(c2cccc(Br)c2)N1 (centres undefined)	n	n	n	n	n
O=C(NCc1ccco1)C1CCN(Cc2ccc(F)cc2)CC1	n	80	n	n	n
CCOC(=O)C1CCCCN1Cc1ccccc1C(F)(F)F (centres undefined)	n	80	n	n	n
Clc1ccc(-c2nnc3sc(-c4ccc(Br)o4)nn23)c(Cl)c1	n	n	n	n	n
O=C(O)/C=C/C(=O)Nc1ccc(Oc2ccc(NC(=O)/C=C/C(=O)O)cc2)cc1	n	n	66	n	n
N#Cc1ccc(-c2ccccc2)nc1SCC(=O)c1cc2ccccc2oc1=O	n	n	n	64	n
O=C(COc1ccc2ccc(=O)oc2c1)c1ccccc1	x	n	n	n	x
Cc1nc2ccccc2n1CC(=O)NC1CCCC1	n	71	n	n	n
SMILES	Arbovirus anti	14-3-3 Bad PPI	Mcl1 Noxa PPI	Mcl1-Bid inh	Bim-Mcl-1
COc1ccc(-c2c3c(=O)n(C)c(=O)n(C)c3cn2-c2cc(OC)ccc2OC)cc1	n	n	n	n	n
S=c1[nH]nc(Cc2noc3ccccc23)n1-c1ccc(Cl)cc1	n	n	n	54.4	n
COc1ccc(CN2CCSCC2)cc1O	n	76	n	n	n
Cc1nc(NCc2ccco2)c2c(C)c(C)sc2n1	n	n	n	n	n
N#Cc1sc2nc(-c3ccccc3)cc(-c3ccco3)c2c1N	n	n	101.8	74.2	n
O=C(CSc1ncn(-c2ccccc2)n1)Nc1nc2ccccc2s1	40.0	n	n	n	n
O=C(CSc1nnnn1C1CCCCC1)NCc1cccs1	n	n	n	n	n
COc1ccc(C(=S)N2CCOCC2)cc1OS(=O)(=O)c1ccccc1[N+](=O)[O-]	n	n	n	n	n
NNC(=S)Nc1ccc(S(=O)(=O)N2CCCCC2)cc1	x	n	n	n	x
N=c1c(C(=O)NCC2CCCO2)cc2c(=O)n3ccccc3nc2n1Cc1cccnc1 (centres undefined)	n	n	n	n	n
CCCCn1c(SCc2ccc(C(=O)OC)o2)nc2cc(S(N)(=O)=O)ccc21	n	n	n	n	n
CCOC(=O)c1ccccc1NC(=O)CN1CCC(n2nnc3cc(C(F)(F)F)ccc32)CC1	x	n	n	n	x
CCc1nnc(NC(=O)c2ccc(-c3cc(C(F)(F)F)ccc3Cl)o2)s1	n	n	n	n	n
O=C(CSc1nnc2c3ccccc3c3ccccc3c2n1)Nc1ccccc1	n	n	n	n	n
CCOc1ccc(NC(=O)c2nn(-c3ccc(OC)cc3OC)c(=O)c3ccccc23)cc1	n	n	n	n	n
O=c1oc2cc(O)ccc2c2ccccc12	n	n	n	n	n
Cc1nc(NC(=O)/C=C/c2ccco2)sc1C	n	n	58	n	n
CC(C(=O)Nc1ccccc1)N(c1cccc(Cl)c1)S(C)(=O)=O (centres undefined)	n	n	n	n	n
CCC(=S)/C=C1\Sc2ccc3ccccc3c2N1CCCS(=O)(=O)O	n	x	n	n	n
Oc1c(C(c2ccccc2Cl)N2CCCC2)ccc2cccnc12 (centres undefined)	n	n	n	n	n
CCOc1cccc2sc(NN)nc12	38.2	n	n	n	n
CC(C)c1ccc(C2=C(O)c3ccccc3C(=O)C2=O)cc1	33.3	n	n	n	n
Cc1nc(N)sc1-c1csc(NCc2ccccc2)n1	n	n	n	n	n
Cc1snc(SCC(=O)c2ccc([N+](=O)[O-])cc2)c1C#N	n	n	66.4	n	n
COc1cccc(N2CCN(c3cnc4ccccc4n3)CC2)c1	n	n	n	n	n
SMILES	Arbovirus anti	14-3-3 Bad PPI	Mcl1 Noxa PPI	Mcl1-Bid inh	Bim-Mcl-1
Cc1ccc(S(=O)(=O)C(C#N)c2nc3ccccc3nc2N2CC(C)OC(C)C2)cc1C (centres undefined)	n	n	n	n	n
COc1ccc(NC(=O)c2[nH]ncc2[N+](=O)[O-])cc1	n	n	n	80	n
COC(=O)C(C)SC1=N/C(=C/c2ccc(-n3cncn3)cc2)C(=O)N1 (centres undefined)	x	n	n	n	x
CCC1=NN2C(=N)/C(=C\c3cccn3-c3ccc(Cl)cc3)C(=O)N=C2S1	n	n	n	n	n
S=c1[nH]nc(-c2cc(-c3ccccc3)n[nH]2)n1/N=C/c1c(Cl)cccc1Cl	x	n	n	n	x
Cc1ccc(C(=O)N2CCCC(c3ccc(Cl)cc3)=N2)cc1	n	n	n	n	n
O=C1NC(=S)S/C1=C1\Sc2ccccc2N1CCCS(=O)(=O)O	n	n	74	n	n
N#C/C(=C\c1cn(-c2ccccc2)nc1-c1cc2ccccc2o1)c1nc2ccccc2[nH]1	n	n	59.4	n	n
CNC(=O)c1c(NC(=O)c2cc(-c3cc(C)c(C)cc3O)n[nH]2)sc2c1CCCC2	x	n	60.2	n	x
Cc1cc(SCc2cc(=O)[nH]c3ccccc23)nc2ccccc12	n	n	n	n	n

Source: PubChem BioAssay (several laboratories)
